Reference: ChEMBL document CHEMBL2218924, “A broad activity screen in support of a chemogenomic map for kinase signalling research and drug discovery” (Biochem J, 2013)

What was measured:
[1] = target: T1, Serine/threonine-protein kinase 3 (Homo sapiens) (UniProt Q13188); settings: at 1 µM
T1 sequence (whole entry): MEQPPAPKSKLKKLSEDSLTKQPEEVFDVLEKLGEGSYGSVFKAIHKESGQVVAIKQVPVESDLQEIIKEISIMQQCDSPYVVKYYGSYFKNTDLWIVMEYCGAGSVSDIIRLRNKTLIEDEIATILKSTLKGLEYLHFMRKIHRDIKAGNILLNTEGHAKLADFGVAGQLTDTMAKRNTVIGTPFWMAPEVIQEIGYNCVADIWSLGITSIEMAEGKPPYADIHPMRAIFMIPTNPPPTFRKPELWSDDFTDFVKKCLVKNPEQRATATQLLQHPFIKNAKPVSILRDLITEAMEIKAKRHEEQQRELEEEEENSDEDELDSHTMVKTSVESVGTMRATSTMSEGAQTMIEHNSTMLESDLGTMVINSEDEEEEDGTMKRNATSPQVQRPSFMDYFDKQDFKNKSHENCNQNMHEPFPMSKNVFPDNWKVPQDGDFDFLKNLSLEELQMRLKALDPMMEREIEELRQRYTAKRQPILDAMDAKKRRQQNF

[2] = target: T1, Serine/threonine-protein kinase 3 (Homo sapiens); settings: at 10 µM
[3] = target: Serine/threonine-protein kinase 24 (Homo sapiens) (UniProt Q9Y6E0); settings: at 1 µM
Sequence of Serine/threonine-protein kinase 24 (Homo sapiens) (Q9Y6E0 whole entry, looked up): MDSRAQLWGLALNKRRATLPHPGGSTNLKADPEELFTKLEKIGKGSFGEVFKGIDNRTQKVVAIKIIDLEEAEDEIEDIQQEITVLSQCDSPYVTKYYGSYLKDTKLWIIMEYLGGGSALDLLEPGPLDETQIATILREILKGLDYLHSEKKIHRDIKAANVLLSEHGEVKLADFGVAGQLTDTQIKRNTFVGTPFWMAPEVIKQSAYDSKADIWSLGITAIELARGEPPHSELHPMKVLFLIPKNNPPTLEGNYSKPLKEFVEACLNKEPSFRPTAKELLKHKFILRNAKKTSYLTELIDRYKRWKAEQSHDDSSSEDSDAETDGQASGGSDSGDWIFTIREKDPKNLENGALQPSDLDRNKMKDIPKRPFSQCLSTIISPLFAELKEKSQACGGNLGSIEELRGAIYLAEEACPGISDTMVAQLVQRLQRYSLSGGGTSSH

[4] = target: Serine/threonine-protein kinase 24 (Homo sapiens) (UniProt Q9Y6E0); settings: at 10 µM
[5] = target: T2, Tyrosine-protein kinase Mer (Homo sapiens) (UniProt Q12866); settings: at 1 µM
T2 sequence (whole entry): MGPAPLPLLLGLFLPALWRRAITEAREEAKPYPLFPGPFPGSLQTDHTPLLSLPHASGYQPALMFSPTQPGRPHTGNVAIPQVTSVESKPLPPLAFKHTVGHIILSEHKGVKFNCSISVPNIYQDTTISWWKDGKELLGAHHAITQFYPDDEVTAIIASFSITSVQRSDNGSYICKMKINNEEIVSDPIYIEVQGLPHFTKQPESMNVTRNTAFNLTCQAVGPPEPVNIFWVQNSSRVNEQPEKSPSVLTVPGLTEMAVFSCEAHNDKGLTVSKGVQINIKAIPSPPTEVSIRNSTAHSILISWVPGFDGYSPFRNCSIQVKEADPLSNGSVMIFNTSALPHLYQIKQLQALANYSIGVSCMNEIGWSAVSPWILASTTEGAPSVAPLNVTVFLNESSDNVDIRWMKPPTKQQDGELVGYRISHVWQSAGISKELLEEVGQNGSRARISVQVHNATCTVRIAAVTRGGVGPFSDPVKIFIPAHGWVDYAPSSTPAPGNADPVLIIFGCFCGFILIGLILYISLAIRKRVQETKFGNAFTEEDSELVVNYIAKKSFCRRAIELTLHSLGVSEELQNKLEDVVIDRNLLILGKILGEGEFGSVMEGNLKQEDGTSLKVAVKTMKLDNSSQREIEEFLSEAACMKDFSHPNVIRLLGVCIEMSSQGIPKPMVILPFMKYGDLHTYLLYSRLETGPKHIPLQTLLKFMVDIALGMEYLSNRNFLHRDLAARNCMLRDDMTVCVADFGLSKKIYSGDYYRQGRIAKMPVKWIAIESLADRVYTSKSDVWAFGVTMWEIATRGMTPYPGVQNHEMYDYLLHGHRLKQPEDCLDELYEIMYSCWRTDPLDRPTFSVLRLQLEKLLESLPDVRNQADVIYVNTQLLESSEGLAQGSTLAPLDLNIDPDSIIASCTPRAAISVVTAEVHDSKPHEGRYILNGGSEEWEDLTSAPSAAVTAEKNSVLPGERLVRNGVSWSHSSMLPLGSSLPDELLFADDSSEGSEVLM

[6] = target: T2, Tyrosine-protein kinase Mer (Homo sapiens); settings: at 10 µM
[7] = target: Hepatocyte growth factor receptor (Homo sapiens) (UniProt P08581); settings: at 1 µM
Sequence of Hepatocyte growth factor receptor (Homo sapiens) (P08581 whole entry): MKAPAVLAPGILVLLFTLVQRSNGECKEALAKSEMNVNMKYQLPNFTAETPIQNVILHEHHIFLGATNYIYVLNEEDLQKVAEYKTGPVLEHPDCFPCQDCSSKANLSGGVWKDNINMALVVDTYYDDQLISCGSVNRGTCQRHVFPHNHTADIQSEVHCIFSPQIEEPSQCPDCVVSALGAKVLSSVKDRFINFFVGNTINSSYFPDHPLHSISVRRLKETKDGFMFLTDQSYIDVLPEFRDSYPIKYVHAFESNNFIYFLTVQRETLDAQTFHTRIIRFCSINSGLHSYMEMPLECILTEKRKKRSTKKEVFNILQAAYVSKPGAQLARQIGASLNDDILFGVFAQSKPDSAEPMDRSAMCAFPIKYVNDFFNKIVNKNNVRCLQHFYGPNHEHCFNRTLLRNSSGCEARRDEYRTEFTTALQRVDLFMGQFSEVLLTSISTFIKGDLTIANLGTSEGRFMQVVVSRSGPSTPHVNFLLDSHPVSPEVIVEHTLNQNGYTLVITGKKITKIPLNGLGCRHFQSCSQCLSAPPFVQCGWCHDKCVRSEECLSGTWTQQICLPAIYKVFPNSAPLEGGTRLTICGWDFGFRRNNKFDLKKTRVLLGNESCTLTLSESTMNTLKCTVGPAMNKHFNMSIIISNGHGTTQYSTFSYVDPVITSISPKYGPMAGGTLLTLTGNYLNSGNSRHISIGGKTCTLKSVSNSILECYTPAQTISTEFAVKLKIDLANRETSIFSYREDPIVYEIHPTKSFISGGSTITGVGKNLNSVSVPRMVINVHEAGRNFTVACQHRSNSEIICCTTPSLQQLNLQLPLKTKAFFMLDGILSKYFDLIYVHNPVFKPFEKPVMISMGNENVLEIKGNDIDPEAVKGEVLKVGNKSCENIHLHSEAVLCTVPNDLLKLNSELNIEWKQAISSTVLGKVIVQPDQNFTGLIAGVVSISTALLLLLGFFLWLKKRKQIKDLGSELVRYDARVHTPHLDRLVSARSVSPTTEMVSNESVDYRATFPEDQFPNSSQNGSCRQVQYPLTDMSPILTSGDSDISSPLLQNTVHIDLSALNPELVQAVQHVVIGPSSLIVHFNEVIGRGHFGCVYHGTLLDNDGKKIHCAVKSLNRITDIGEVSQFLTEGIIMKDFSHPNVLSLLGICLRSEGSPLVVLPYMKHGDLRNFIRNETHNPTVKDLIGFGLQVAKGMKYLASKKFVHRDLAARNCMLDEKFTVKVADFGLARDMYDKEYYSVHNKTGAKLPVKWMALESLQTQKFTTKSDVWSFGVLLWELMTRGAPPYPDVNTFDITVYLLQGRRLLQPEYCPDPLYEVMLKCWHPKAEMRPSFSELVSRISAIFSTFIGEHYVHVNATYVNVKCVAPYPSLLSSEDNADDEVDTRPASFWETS

[8] = target: Hepatocyte growth factor receptor (Homo sapiens) (UniProt P08581); settings: at 10 µM
[9] = target: MAP kinase-interacting serine/threonine-protein kinase 2 (Homo sapiens) (UniProt Q9HBH9); settings: at 1 µM
Sequence of MAP kinase-interacting serine/threonine-protein kinase 2 (Homo sapiens) (Q9HBH9 whole entry, looked up): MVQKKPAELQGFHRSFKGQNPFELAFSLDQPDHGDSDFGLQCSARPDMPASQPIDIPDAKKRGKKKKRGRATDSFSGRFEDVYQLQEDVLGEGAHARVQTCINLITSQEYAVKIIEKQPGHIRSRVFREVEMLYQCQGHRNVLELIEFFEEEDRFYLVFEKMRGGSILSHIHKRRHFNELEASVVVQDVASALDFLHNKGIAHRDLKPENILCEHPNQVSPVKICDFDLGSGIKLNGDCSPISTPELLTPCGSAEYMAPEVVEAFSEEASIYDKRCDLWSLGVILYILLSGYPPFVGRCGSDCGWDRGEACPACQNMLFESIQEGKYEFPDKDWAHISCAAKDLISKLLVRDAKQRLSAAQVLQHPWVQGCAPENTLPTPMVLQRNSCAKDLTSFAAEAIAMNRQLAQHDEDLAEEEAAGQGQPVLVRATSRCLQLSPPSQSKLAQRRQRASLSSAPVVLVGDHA

[10] = target: MAP kinase-interacting serine/threonine-protein kinase 2 (Homo sapiens) (UniProt Q9HBH9); settings: at 10 µM
[11] = target: T3, Muscle, skeletal receptor tyrosine-protein kinase (Homo sapiens) (UniProt O15146); settings: at 1 µM
T3 sequence (whole entry): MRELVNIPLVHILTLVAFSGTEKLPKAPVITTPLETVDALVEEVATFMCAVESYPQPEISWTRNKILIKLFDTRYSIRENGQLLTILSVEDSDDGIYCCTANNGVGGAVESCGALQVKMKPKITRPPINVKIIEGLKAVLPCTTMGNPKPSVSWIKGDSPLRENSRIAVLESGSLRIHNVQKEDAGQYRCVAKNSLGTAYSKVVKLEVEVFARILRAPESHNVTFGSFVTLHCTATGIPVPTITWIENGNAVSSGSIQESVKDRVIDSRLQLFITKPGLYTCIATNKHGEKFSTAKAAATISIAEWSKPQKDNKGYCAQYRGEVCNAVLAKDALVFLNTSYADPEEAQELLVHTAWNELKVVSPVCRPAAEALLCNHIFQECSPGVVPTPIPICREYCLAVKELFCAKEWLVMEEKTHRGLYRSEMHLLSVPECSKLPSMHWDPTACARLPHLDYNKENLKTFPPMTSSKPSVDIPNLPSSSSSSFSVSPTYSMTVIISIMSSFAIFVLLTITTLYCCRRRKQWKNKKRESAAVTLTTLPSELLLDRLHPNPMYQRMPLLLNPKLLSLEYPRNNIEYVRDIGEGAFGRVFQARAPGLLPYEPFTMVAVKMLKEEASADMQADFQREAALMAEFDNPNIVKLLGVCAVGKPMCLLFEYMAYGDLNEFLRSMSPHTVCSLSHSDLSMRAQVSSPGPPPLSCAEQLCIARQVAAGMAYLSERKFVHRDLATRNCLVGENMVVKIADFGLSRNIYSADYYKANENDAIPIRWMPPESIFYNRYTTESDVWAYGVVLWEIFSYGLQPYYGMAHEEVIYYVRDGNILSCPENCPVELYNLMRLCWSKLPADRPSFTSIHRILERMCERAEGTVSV

[12] = target: T3, Muscle, skeletal receptor tyrosine-protein kinase (Homo sapiens); settings: at 10 µM
[13] = target: T4, Serine/threonine-protein kinase Nek11 (Homo sapiens) (UniProt Q8NG66); settings: at 1 µM
T4 sequence (whole entry): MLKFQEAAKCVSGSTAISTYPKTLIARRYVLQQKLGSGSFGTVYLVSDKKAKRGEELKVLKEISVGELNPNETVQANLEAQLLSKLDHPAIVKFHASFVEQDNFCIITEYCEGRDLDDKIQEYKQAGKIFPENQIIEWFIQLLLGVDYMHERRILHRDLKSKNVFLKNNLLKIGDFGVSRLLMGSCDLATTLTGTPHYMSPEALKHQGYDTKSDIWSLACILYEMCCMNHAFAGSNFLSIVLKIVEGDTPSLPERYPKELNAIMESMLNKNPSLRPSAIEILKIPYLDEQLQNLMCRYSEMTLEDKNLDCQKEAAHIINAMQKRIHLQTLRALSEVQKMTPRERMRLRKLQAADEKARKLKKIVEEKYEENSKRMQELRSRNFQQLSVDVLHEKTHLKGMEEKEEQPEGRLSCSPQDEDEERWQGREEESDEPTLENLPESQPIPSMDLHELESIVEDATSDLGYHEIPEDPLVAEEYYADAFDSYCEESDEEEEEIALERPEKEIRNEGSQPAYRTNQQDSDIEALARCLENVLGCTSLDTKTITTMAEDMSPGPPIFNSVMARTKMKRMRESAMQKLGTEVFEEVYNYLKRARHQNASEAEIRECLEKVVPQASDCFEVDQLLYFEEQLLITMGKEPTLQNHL

[14] = target: T4, Serine/threonine-protein kinase Nek11 (Homo sapiens); settings: at 10 µM
[15] = target: T5, Serine/threonine-protein kinase Nek2 (Homo sapiens) (UniProt P51955); settings: at 1 µM
T5 sequence (whole entry): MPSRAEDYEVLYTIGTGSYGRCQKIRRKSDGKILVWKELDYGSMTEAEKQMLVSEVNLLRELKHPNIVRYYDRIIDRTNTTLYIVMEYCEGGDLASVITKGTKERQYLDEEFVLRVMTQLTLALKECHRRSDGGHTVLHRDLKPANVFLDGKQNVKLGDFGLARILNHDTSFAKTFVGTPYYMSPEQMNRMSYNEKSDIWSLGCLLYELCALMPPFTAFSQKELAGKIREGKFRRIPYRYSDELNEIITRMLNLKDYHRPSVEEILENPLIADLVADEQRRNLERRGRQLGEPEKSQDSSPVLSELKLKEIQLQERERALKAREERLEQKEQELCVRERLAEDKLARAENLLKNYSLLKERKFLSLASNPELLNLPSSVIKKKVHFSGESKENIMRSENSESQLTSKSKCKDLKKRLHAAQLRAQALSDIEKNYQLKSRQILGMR

[16] = target: T5, Serine/threonine-protein kinase Nek2 (Homo sapiens); settings: at 10 µM
[17] = target: T6, Serine/threonine-protein kinase Nek3 (Homo sapiens) (UniProt P51956); settings: at 1 µM
T6 sequence (whole entry): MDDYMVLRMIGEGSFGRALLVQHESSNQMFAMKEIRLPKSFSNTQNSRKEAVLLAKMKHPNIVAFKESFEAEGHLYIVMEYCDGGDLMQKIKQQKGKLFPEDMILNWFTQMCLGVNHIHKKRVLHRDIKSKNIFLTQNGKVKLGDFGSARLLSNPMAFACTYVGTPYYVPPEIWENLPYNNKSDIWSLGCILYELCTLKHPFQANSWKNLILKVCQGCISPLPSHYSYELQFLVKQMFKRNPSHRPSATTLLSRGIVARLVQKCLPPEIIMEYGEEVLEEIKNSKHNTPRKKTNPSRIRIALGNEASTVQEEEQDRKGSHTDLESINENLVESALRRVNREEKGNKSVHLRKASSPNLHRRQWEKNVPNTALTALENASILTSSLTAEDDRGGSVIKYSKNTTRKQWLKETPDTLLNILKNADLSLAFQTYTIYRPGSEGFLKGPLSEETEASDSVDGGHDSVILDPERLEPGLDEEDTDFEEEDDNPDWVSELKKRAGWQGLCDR

[18] = target: T6, Serine/threonine-protein kinase Nek3 (Homo sapiens); settings: at 10 µM
[19] = target: Serine/threonine-protein kinase tousled-like 2 (Homo sapiens) (UniProt Q86UE8); settings: at 1 µM
Sequence of Serine/threonine-protein kinase tousled-like 2 (Homo sapiens) (Q86UE8 whole entry, looked up): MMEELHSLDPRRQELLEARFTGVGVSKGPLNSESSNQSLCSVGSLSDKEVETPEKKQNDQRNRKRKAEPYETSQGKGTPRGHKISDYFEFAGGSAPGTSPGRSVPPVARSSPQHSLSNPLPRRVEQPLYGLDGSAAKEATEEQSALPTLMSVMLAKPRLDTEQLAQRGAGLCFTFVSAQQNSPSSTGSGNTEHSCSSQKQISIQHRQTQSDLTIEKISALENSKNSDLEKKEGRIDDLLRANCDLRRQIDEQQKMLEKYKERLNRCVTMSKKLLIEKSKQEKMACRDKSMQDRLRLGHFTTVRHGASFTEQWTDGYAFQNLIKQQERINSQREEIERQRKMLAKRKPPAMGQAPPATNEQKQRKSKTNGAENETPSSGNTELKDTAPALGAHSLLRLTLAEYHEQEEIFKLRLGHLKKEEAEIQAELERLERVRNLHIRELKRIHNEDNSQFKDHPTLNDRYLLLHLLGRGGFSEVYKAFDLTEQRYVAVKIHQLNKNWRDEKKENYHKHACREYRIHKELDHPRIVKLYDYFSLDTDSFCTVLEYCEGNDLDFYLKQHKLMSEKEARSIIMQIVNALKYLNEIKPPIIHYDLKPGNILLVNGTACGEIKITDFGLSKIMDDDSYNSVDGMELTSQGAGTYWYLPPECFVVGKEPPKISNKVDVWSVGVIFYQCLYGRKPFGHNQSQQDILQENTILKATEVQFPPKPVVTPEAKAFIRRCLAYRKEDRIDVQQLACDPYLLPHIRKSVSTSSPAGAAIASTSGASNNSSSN

[20] = target: Serine/threonine-protein kinase tousled-like 2 (Homo sapiens) (UniProt Q86UE8); settings: at 10 µM

SMILES	residual activity [1] [%]	residual activity [2] [%]	residual activity [3] [%]	residual activity [4] [%]	residual activity [5] [%]	residual activity [6] [%]	residual activity [7] [%]	residual activity [8] [%]	residual activity [9] [%]	residual activity [10] [%]	residual activity [11] [%]	residual activity [12] [%]	residual activity [13] [%]	residual activity [14] [%]	residual activity [15] [%]	residual activity [16] [%]	residual activity [17] [%]	residual activity [18] [%]	residual activity [19] [%]	residual activity [20] [%]
O=C1NC(=O)c2cc(Nc3ccc(F)cc3)c(Nc3ccc(F)cc3)cc21	100	68	68	54	105	93	89	59	106	86	34	3	70	93	77	94	109	81	101	85
Nc1ccc2ncnc(NCCc3ccc(Oc4ccccc4)cc3)c2c1	100	72	99	72	95	62	124	80	105	74	92	49	68	55	114	101	81	109	111	100
COc1cc2ncnc(Nc3ccc(O)c(Br)c3)c2cc1OC	97	70	54	43	69	16	86	72	10	6	77	63	50	64	73	83	106	81	86	76
COc1ccc(S(=O)(=O)N(CCO)c2ccccc2CN(C)C/C=C/c2ccc(Cl)cc2)cc1	99	78	78	69	93	83	113	120	106	96	79	79	95	109	105	102	80	92	92	85
O=C1Nc2cc(Br)ccc2/C1=C1/Nc2ccccc2/C1=N\O	10	5	62	70	26	4	118	97	62	77	80	84	69	45	89	86	65	70	81	48
O=C(O)c1ccc2c3c1cccc3c(=O)n1c3ccccc3nc21	103	81	97	67	80	28	130	73	67	23	105	94	80	93	123	102	93	97	104	97
CO[C@H]1C[C@@H]2CC[C@@H](C)[C@@](O)(O2)C(=O)C(=O)N2CCCC[C@H]2C(=O)O[C@H]([C@H](C)C[C@@H]2CC[C@@H](O)[C@H](OC)C2)CC(=O)[C@H](C)/C=C(\C)[C@@H](O)[C@@H](OC)C(=O)[C@H](C)C[C@H](C)/C=C/C=C/C=C/1C	94	84	64	76	101	93	95	105	105	88	87	86	97	112	83	81	113	64	92	83
Oc1n[nH]c2nnc(-c3c(-c4ccccc4)nn4ccccc34)cc12	96	86	72	71	98	105	104	113	107	99	87	84	56	74	95	93	77	103	83	82
COc1ccc(C(=O)Nc2sc3c(c2C(N)=O)CCCC3)cc1OC	105	91	68	65	107	86	120	110	99	82	92	84	77	96	80	103	110	72	95	87
CC(=O)O/N=C1\C(=C2\C(=O)Nc3cc(Br)ccc32)Nc2ccccc21	65	18	85	74	39	6	89	81	101	92	73	51	60	67	101	87	82	84	92	86
NC(=O)c1ccc2[nH]c(-c3ccc(Oc4ccc(Cl)cc4)cc3)nc2c1	100	74	79	82	95	95	128	101	61	19	84	63	54	33	82	82	75	91	86	82
O=C1c2ccccc2-[n+]2ccc3c([nH]c4ccccc43)c21	101	100	71	70	95	97	112	86	55	42	85	88	48	44	90	87	88	90	80	83
COc1ccc(CNc2nc(N(CCO)CCO)nc3c2ncn3C(C)C)cc1	107	104	65	60	90	60	122	85	99	100	86	73	53	64	90	85	71	90	83	85
CC#CC(=O)Nc1cc2c(Nc3ccc(F)c(Cl)c3)ncnc2cn1	103	94	71	75	107	94	111	84	101	90	100	84	70	99	73	95	107	84	102	87
